Data from PubChem BioAssay (NCATS).
Records with an inconclusive call do not appear. Values without a mark were called inactive. The source made the active and inactive calls. Calls follow the shape of the dose curve; as a rule, active = well fitted curve in the direction sought with a large enough effect; inconclusive = small, poorly fitted or top-dose-only effect, or another doubt; inactive = no such curve, though single readings can be large; an effect the other way counts as inactive or inconclusive. Where a SMILES comes first, the peptide text is derived from it. [ ]: non-standard residue; d: D form. pGlu = O=C1CC[C@@H](C(=O)O)N1

system: Zika virus NS2B-NS3 protease; experiment: Primary screen GU AMC qHTS for Zika virus inhibitors (AID 1347154); conditions: Zika NS2B-NS3 unlinked protease, AMC fluorogenic substrate; series mostly up to 54.1 µM; activity change, negative = inhibition: at the top concentration;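 also: 0% = no-inhibitor control and -100% = no-enzyme control; nearly all actives have a fitted effect of over 70% in size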
Outline: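 Unlinked Zika NS2B hydrophilic domain/NS3 protease domain noncovalent complex (25 nM final) in 10 mM Tris-HCl pH 8.0, 0.01% Tween 20, with AMC peptide substrate. Fluorescence (ex 340, em 450 nm) change over 15 min, room temperature; percent inhibition fitted to 4-parameter Hill equation.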

| SMILES | activity change, negative = inhibition | Potency |
| --- | --- | --- |
| CCOC(=O)NNc1ccc(N(CC)CC(C)O)nn1 (configuration not stated) | -5.12% | – |
| CCC1(c2cnc[nH]2)Cc2ccccc2C1 | -16.4% | – |
| Cc1[nH]cnc1-c1ccc(Cl)cc1 | 5.95% | – |
| O=[N+]([O-])c1ccc(O)c2ncccc12 | -15.2% | – |
| CC(=O)/C=C/C=C1/C2CCC(C2)C1(C)C (configuration not stated) | -3.04% | – |
| CN1CCC(=C2c3ccccc3CCc3cccnc32)CC1 | -0.254% | – |
| CC(C)(C)NCC(O)COc1ccccc1OCC1CCCO1 (configuration not stated) | -6.03% | – |
| CC(COc1ccccc1)NN (configuration not stated) | 1.79% | – |
| CN1CCC(Nc2ncc3ncnc(Nc4ccc(F)c(Cl)c4)c3n2)CC1 | – | inactive |
| CCOCCn1c(C2CCN(CCc3ccc(C(C)(C)C(=O)O)cc3)CC2)nc2ccccc21 | -3.83% | – |
| O=C(Oc1ccccc1)c1ccccc1O | 1.07% | – |
| O=c1[nH]c(=O)n([C@H]2O[C@H](CO)[C@@H](O)[C@@H]2O)cc1/C=C\Br | -5.63% | – |
| CC(=O)OC/C=C(C)/C=C/C=C(C)/C=C/C1=C(C)CCCC1(C)C | – | inactive |
| CCNC(=O)[C@@H]1CCCN1C(=O)[C@H](CCCN=C(N)N)NC(=O)[C@H](CC(C)C)NC(=O)CNC(=O)[C@H](Cc1ccc(O)cc1)NC(=O)[C@H](CO)NC(=O)[C@H](Cc1c[nH]c2ccccc12)NC(=O)[C@H](Cc1cnc[nH]1)NC(=O)[C@@H]1CCC(=O)N1 ([pGlu]HWSYGLRP-NHEt) | 1.39% | – |
| O=C(O)CCCC[C@@H]1SC[C@@H]2NC(=O)N[C@@H]21 | -2.63% | – |

system: not listed separately; experiment: qHTS to identify inhibitors of the type 1 interferon - major histocompatibility complex class I in skeletal muscle: primary screen against the NCATS Pharmaceutical Collection (AID 1347407); conditions: human skeletal muscle cells, IFN-b-induced MHC-I HiBiT luminescence, 24 h; series mostly up to 45.9 µM; activity change, negative = inhibition: at the top concentration;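 also: luminescence of HiBiT knocked into endogenous HLA-B as interferon-induced MHC class I level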; also: potency is read from the fitted curve at half-maximal effect; as to activity change, negative = inhibition: % is scaled to controls: 0 for no effect and ±100 for the full control effect
Outline: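 Luminescence from HiBiT-tagged endogenous HLA-B*08:01 served as the read-out of IFN-beta-induced MHC class I in CRISPR-engineered C25cl48 myoblasts. Cells received 4 ng/ml IFN-beta plus compound (high final 46 uM, […]) for 24 h.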

| SMILES | activity change, negative = inhibition | Potency |
| --- | --- | --- |
| CC1(C)OC(=O)Nc2ccc(Br)cc21 | 1.58% | – |
| COc1ccc(-n2nc(CCC(=O)N(C)O)cc2-c2ccc(Cl)cc2)cc1 | -5.78% | – |
| CC(NN)c1ccccc1 (configuration not stated) | -4.69% [at 19 µM] | – |
| CCc1cc2cc(OC)c(OC)cc2c(Cc2ccccc2)n1 | -29.2% | – |
| CC(=O)O[C@H]1CC[C@@]2(C)C(=CC[C@@H]3[C@@H]2CC[C@]2(C)C(C(C)=O)=CC[C@@H]32)C1 | -7.57% | – |
| COCCc1ccccn1 | -1.47% | – |
| OCCCc1ccccc1 | -15.4% | – |
| COc1ccc2cc(C=O)ccc2c1 | -4.87% | – |
| CCCCCN(CCCOC)C(=O)C(CCC(=O)O)NC(=O)c1ccc(Cl)c(Cl)c1 (configuration not stated) | -6.98% | – |
| COC(=O)CCCCC(CCSS/C(CCO)=C(\C)N(C=O)Cc1cnc(C)nc1N)SC(C)=O (configuration not stated) | -24.4% | – |
| Oc1ccc(CCNCCCCCCNCCc2ccccc2)cc1O | -5.31% | – |
| CCN1CCN(C(=O)N[C@@H](C(=O)N[C@@H]2C(=O)N3[C@@H]2SC(C)(C)[C@H]3C(=O)O)c2ccccc2)C(=O)C1=O | 18.8% | – |
| COc1cc(/C=C/C(N)=O)cc(OC)c1OC | -9.98% | – |
| O=C(CS(=O)Cc1ccco1)NC/C=C\COc1cc(CN2CCCCC2)ccn1 (configuration not stated) | 13% | – |
| NS(=O)(=O)c1ccc(N2CCCCS2(=O)=O)cc1 | 7.53% | – |
| CN(C)CCN1CCN(c2cccc(Cl)c2)C1=O | 2.09% | – |
| CN1CCN(N)CC1 | 4.27% | – |
| C1N2CN3CN1CN(C2)C3 | -2.78% | – |

| SMILES | activity change, negative = inhibition | Potency |
| --- | --- | --- |
| O=C(O)CCCC[P+](c1ccccc1)(c1ccccc1)c1ccccc1 | -0.573% | – |
| Cc1ncc(CO)c(CO)c1O | -8.14% | – |
| CCOC(=O)O[C@]1(C(=O)OCCl)CC[C@H]2[C@@H]3CCC4=CC(=O)C=C[C@]4(C)[C@H]3[C@@H](O)C[C@@]21C | 7.77% | – |
| CCOC(=O)NNc1ccc(N(CC)CC(C)O)nn1 (configuration not stated) | -1.55% | – |
| CCC1(c2cnc[nH]2)Cc2ccccc2C1 | -6.22% | – |
| Cc1[nH]cnc1-c1ccc(Cl)cc1 | 7.64% | – |
| O=[N+]([O-])c1ccc(O)c2ncccc12 | -12.2% | – |
| CC(=O)/C=C/C=C1/C2CCC(C2)C1(C)C (configuration not stated) | -9.74% | – |
| CN1CCC(=C2c3ccccc3CCc3cccnc32)CC1 | 7.75% | – |
| CC(C)(C)NCC(O)COc1ccccc1OCC1CCCO1 (configuration not stated) | -12.6% | – |
| CC(COc1ccccc1)NN (configuration not stated) | 0.205% | – |
| CN1CCC(Nc2ncc3ncnc(Nc4ccc(F)c(Cl)c4)c3n2)CC1 | – | 18.7 µM (active) |
| CCOCCn1c(C2CCN(CCc3ccc(C(C)(C)C(=O)O)cc3)CC2)nc2ccccc21 | -14.3% | – |
| O=C(Oc1ccccc1)c1ccccc1O | -0.804% | – |
| O=c1[nH]c(=O)n([C@H]2O[C@H](CO)[C@@H](O)[C@@H]2O)cc1/C=C\Br | -2.15% | – |
| CC(=O)OC/C=C(C)/C=C/C=C(C)/C=C/C1=C(C)CCCC1(C)C | 1.65% | – |
| CCNC(=O)[C@@H]1CCCN1C(=O)[C@H](CCCN=C(N)N)NC(=O)[C@H](CC(C)C)NC(=O)CNC(=O)[C@H](Cc1ccc(O)cc1)NC(=O)[C@H](CO)NC(=O)[C@H](Cc1c[nH]c2ccccc12)NC(=O)[C@H](Cc1cnc[nH]1)NC(=O)[C@@H]1CCC(=O)N1 ([pGlu]HWSYGLRP-NHEt) | 5.82% | – |
| O=C(O)CCCC[C@@H]1SC[C@@H]2NC(=O)N[C@@H]21 | -9.82% | – |

molecular target: Protein phosphatase 1D (Homo sapiens) (UniProt O15297); experiment: RapidFire Mass Spectrometry qHTS Assay for Modulators of WT P53-Induced Phosphatase 1 (WIP1) (AID 1347424); conditions: WIP1 dephosphorylation of phosphopeptide, RapidFire MS; series mostly up to 63 µM; activity change, negative = inhibition: at the top concentration;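 also: amount of dephosphorylated VEPPL-S-QETFS peptide product formed by WIP1; plate controls were DMSO wells for no effect and GSK830371 inhibitor control at 10 µM for full effect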
Sequence (O15297 whole entry, looked up): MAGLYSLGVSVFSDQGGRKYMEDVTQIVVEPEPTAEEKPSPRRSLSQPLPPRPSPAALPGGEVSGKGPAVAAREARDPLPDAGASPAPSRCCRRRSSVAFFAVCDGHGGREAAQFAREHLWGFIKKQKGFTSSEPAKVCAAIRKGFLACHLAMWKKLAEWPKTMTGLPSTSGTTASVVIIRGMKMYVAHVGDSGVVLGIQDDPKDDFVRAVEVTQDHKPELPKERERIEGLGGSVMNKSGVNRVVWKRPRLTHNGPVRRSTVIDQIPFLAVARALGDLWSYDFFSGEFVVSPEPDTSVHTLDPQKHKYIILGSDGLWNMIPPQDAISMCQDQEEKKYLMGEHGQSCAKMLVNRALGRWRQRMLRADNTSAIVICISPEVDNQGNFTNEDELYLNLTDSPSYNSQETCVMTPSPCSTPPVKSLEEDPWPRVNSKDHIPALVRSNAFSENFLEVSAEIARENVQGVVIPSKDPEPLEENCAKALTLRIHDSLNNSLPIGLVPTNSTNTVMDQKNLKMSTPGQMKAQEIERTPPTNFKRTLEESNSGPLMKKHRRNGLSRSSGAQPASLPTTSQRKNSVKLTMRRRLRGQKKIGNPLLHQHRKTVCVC
Outline: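 WIP1 (10 nM final) was preincubated 1 h at room temperature with compounds in Tris-HCl pH 7.5, 30 mM MgCl2, TCEP, EGTA, BSA; 2 uM VEPPL-pS-QETFS phosphopeptide was added for 5 min, quenched with formic acid, and dephosphorylated product quantified by RapidFire MS.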

| SMILES | activity change, negative = inhibition |
| --- | --- |
| CC1(C)OC(=O)Nc2ccc(Br)cc21 | -1.46% |
| COc1ccc(-n2nc(CCC(=O)N(C)O)cc2-c2ccc(Cl)cc2)cc1 | 50.1% |
| CC(NN)c1ccccc1 (configuration not stated) | -1.06% [at 26.6 µM] |
| CCc1cc2cc(OC)c(OC)cc2c(Cc2ccccc2)n1 | 20.7% |
| CC(=O)O[C@H]1CC[C@@]2(C)C(=CC[C@@H]3[C@@H]2CC[C@]2(C)C(C(C)=O)=CC[C@@H]32)C1 | 18.7% |
| COCCc1ccccn1 | -9.88% |
| OCCCc1ccccc1 | 8.85% |
| COc1ccc2cc(C=O)ccc2c1 | -3.63% |
| CCCCCN(CCCOC)C(=O)C(CCC(=O)O)NC(=O)c1ccc(Cl)c(Cl)c1 (configuration not stated) | 14.6% |
| COC(=O)CCCCC(CCSS/C(CCO)=C(\C)N(C=O)Cc1cnc(C)nc1N)SC(C)=O (configuration not stated) | 9.21% |
| Oc1ccc(CCNCCCCCCNCCc2ccccc2)cc1O | -2.16% |
| CCN1CCN(C(=O)N[C@@H](C(=O)N[C@@H]2C(=O)N3[C@@H]2SC(C)(C)[C@H]3C(=O)O)c2ccccc2)C(=O)C1=O | 0.78% |
| COc1cc(/C=C/C(N)=O)cc(OC)c1OC | 1.36% |
| O=C(CS(=O)Cc1ccco1)NC/C=C\COc1cc(CN2CCCCC2)ccn1 (configuration not stated) | 2.2% |
| NS(=O)(=O)c1ccc(N2CCCCS2(=O)=O)cc1 | 6.92% |
| CN(C)CCN1CCN(c2cccc(Cl)c2)C1=O | 9.12% |
| CN1CCN(N)CC1 | 34.6% |
| C1N2CN3CN1CN(C2)C3 | -17.4% |

| SMILES | activity change, negative = inhibition |
| --- | --- |
| O=C(O)CCCC[P+](c1ccccc1)(c1ccccc1)c1ccccc1 | -2.55% |
| Cc1ncc(CO)c(CO)c1O | -6.14% |
| CCOC(=O)O[C@]1(C(=O)OCCl)CC[C@H]2[C@@H]3CCC4=CC(=O)C=C[C@]4(C)[C@H]3[C@@H](O)C[C@@]21C | 1.34% |
| CCOC(=O)NNc1ccc(N(CC)CC(C)O)nn1 (configuration not stated) | -1.74% |
| CCC1(c2cnc[nH]2)Cc2ccccc2C1 | 22.7% |
| Cc1[nH]cnc1-c1ccc(Cl)cc1 | 5.36% |
| O=[N+]([O-])c1ccc(O)c2ncccc12 | -2.57% |
| CC(=O)/C=C/C=C1/C2CCC(C2)C1(C)C (configuration not stated) | 18.8% |
| CN1CCC(=C2c3ccccc3CCc3cccnc32)CC1 | 7.58% |
| CC(C)(C)NCC(O)COc1ccccc1OCC1CCCO1 (configuration not stated) | -10.9% |
| CC(COc1ccccc1)NN (configuration not stated) | 5.82% |
| CN1CCC(Nc2ncc3ncnc(Nc4ccc(F)c(Cl)c4)c3n2)CC1 | 12% |
| CCOCCn1c(C2CCN(CCc3ccc(C(C)(C)C(=O)O)cc3)CC2)nc2ccccc21 | -10.4% |
| O=C(Oc1ccccc1)c1ccccc1O | 0.722% |
| O=c1[nH]c(=O)n([C@H]2O[C@H](CO)[C@@H](O)[C@@H]2O)cc1/C=C\Br | 2.28% |
| CC(=O)OC/C=C(C)/C=C/C=C(C)/C=C/C1=C(C)CCCC1(C)C | 50.6% |
| CCNC(=O)[C@@H]1CCCN1C(=O)[C@H](CCCN=C(N)N)NC(=O)[C@H](CC(C)C)NC(=O)CNC(=O)[C@H](Cc1ccc(O)cc1)NC(=O)[C@H](CO)NC(=O)[C@H](Cc1c[nH]c2ccccc12)NC(=O)[C@H](Cc1cnc[nH]1)NC(=O)[C@@H]1CCC(=O)N1 ([pGlu]HWSYGLRP-NHEt) | -1.35% |
| O=C(O)CCCC[C@@H]1SC[C@@H]2NC(=O)N[C@@H]21 | -3.48% |
